Laboratory results as given in the supplement of paper PMC4840960.

test system: E18 rat cortical neuron-glia co-culture; assay: myelination (MBP fiber length per Olig2+ nucleus), % of 1 µM DAPT response (DMSO = 0) (% of DAPT); higher = more myelination, active = 50 or more; conditions: 5 µM; treatment time: 8 days (DIV5-DIV13)
Method in brief: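 Library compounds at 1 or 5 µM in myelination medium were applied from DIV5 to DIV13 to papain-dissociated E18 rat cortical co-cultures seeded at 20,000 cells/well on poly-d-lysine/laminin 96-well plates. Fixed cells (4 % paraformaldehyde) were immunostained for MBP and Olig2 with DAPI, and four 10X fields were analysed in each duplicate well. Continuous straight MBP fiber length per Olig2+ nucleus was set to 0 for 0.1 % DMSO and to 100 for a 1 µM positive control.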

Q: How did the myelination turn out when `S=c1[nH]cnc2nc[nH]c12` [Mercaptopurine] was run?
A: -50.2 (inactive)

Q: Which myelination does the source give for `CC(C)(C(=O)O)c1ccc(C(O)CCCN2CCC(C(O)(c3ccccc3)c3ccccc3)CC2)cc1` (stereo unspecified) [Fexofenadine] here?
A: 0.141 (inactive)

Q: `CC1=C(C(=O)O)N2C(=O)[C@@H](NC(=O)[C@H](N)c3ccccc3)[C@H]2SC1` [Cephalexin] was tested. Which myelination did it give?
A: -1.59 (inactive)

Q: With `OCCN(CCO)c1nc(N2CCCCC2)c2nc(N(CCO)CCO)nc(N3CCCCC3)c2n1` [Dipyridamole] as the molecule, how does the myelination read?
A: -17.3 (inactive)

Q: How did the myelination turn out when `CCC[C@@H]1C[C@@H](C(=O)N[C@@H]([C@H]2O[C@H](SC)[C@H](O)[C@@H](O)[C@H]2O)[C@@H](C)O)N(C)C1` [Lincomycin] was run?
A: 7.24 (inactive)

Q: For `CCOC(=O)[C@H](CCc1ccccc1)N[C@H]1CCc2ccccc2N(CC(=O)O)C1=O` [Benazepril], which myelination is on record?
A: -6.97 (inactive)

Q: For `Cn1c(NCCN(CCO)CCCc2ccc([N+](=O)[O-])cc2)cc(=O)n(C)c1=O` [Nifekalant], which myelination is on record?
A: -19.6 (inactive)

Q: How did the myelination turn out when `COC(=O)C1=C(C)NC(C)=C(C(=O)OC(C)C)C1c1cccc2nonc12` (stereo unspecified) [Isradipine] was run?
A: 34.9 (inactive)

Q: With `C[C@](N)(Cc1ccc(O)c(O)c1)C(=O)O` [Methyldopa] as the molecule, how does the myelination read?
A: -8.85 (inactive)

Q: With `CCCNCC(O)COc1ccccc1C(=O)CCc1ccccc1` (stereo unspecified) [Propafenone] as the molecule, how does the myelination read?
A: -22.4 (inactive)

Q: Which myelination does the source give for `CC(Oc1c(Cl)cccc1Cl)C1=NCCN1` (stereo unspecified) [lofexidine] here?
A: 2.57 (inactive)

Q: With `C[C@@H]1O[C@@H](OC[C@H]2O[C@@H](Oc3c(-c4ccc(O)c(O)c4)oc4cc(O)cc(O)c4c3=O)[C@H](O)[C@@H](O)[C@@H]2O)[C@H](O)[C@H](O)[C@H]1O` [Rutin] as the molecule, how does the myelination read?
A: -4.44 (inactive)

Q: `Cc1[nH]c(=O)c(C#N)cc1-c1ccncc1` [Milrinone] was tested. Which myelination did it give?
A: -15.7 (inactive)

Q: Which myelination does the source give for `Cc1nc2ccccn2c(=O)c1CCN1CCC(C(=O)c2ccc(F)cc2)CC1` [Pirenperone] here?
A: -11.5 (inactive)

Q: How did the myelination turn out when `C[C@H]1[C@H](OC(=O)CCC(=O)O)O[C@@H]2O[C@@]3(C)CC[C@H]4[C@H](C)CC[C@@H]1[C@@]24OO3` [Artesunate] was run?
A: 189

Q: For `CCC1=C[C@@H]2CN(C1)Cc1c([nH]c3ccccc13)[C@@](C(=O)OC)(c1cc3c(cc1OC)N(C)[C@H]1[C@@](O)(C(=O)OC)[C@H](OC(C)=O)[C@]4(CC)C=CCN5CC[C@]31[C@@H]54)C2` [Vinorelbine], which myelination is on record?
A: -26.1 (inactive)

Q: How did the myelination turn out when `Nc1nc(N)c2nc(-c3ccccc3)c(N)nc2n1` [Triamterene] was run?
A: 461 (active)

Q: How did the myelination turn out when `CC(C)(C#N)c1cc(Cn2cncn2)cc(C(C)(C)C#N)c1` [Anastrozole] was run?
A: -11.9 (inactive)

Q: For `CC(=O)[C@H]1CC[C@H]2[C@@H]3CCC4=CC(=O)CC[C@]4(C)[C@H]3CC[C@]12C` [Progesterone], which myelination is on record?
A: -38.4 (inactive)

Q: With `N=C(N)N` [Guanidine] as the molecule, how does the myelination read?
A: -8.57 (inactive)

Q: How did the myelination turn out when `O=C1[C@H]2CCCC[C@H]2C(=O)N1CCCCN1CCN(c2nsc3ccccc23)CC1` [Perospirone] was run?
A: -34.5 (inactive)

Q: For `C#C[C@]1(O)CC[C@H]2[C@@H]3CCc4cc(OC)ccc4[C@H]3CC[C@@]21C` [Mestranol], which myelination is on record?
A: -18 (inactive)

Q: Which myelination does the source give for `C[C@@H](c1ncncc1F)[C@](O)(Cn1cncn1)c1ccc(F)cc1F` [Voriconazole] here?
A: -29.3 (inactive)

Q: For `CC1(C)O[C@@H]2[C@@H](CO[C@@]3(COS(N)(=O)=O)OC(C)(C)O[C@@H]23)O1` [Topiramate], which myelination is on record?
A: -11.6 (inactive)

Q: For `CN(C)[C@@H]1C(O)=C(C(N)=O)C(=O)[C@@]2(O)C(O)=C3C(=O)c4c(O)cccc4[C@@](C)(O)[C@H]3[C@H](O)[C@@H]12` [Oxytetracycline], which myelination is on record?
A: -10.5 (inactive)

Q: Which myelination does the source give for `Nc1nnc(-c2cccc(Cl)c2Cl)c(N)n1` [Lamotrigine] here?
A: -15.5 (inactive)

Q: `Oc1ccc(C2CNCCc3c2cc(O)c(O)c3Cl)cc1` (stereo unspecified) [Fenoldopam] was tested. Which myelination did it give?
A: -45 (inactive)

Q: `CCCC1O[C@@H]2C[C@H]3[C@@H]4CCC5=CC(=O)C=C[C@]5(C)[C@H]4[C@@H](O)C[C@]3(C)[C@]2(C(=O)CO)O1` (stereo partly specified) [Budesonide] was tested. Which myelination did it give?
A: -18.8 (inactive)

Q: Which myelination does the source give for `O=S(=O)(O)CCS` [Mesna] here?
A: -6.97 (inactive)

Q: `Nc1ccc2cn[nH]c2c1` [6-Aminoindazole] was tested. Which myelination did it give?
A: -11.1 (inactive)

Q: How did the myelination turn out when `O=c1n(CCCN2CCN(c3cccc(Cl)c3)CC2)nc2ccccn12` [Trazodone] was run?
A: -62.2 (inactive)
